Records with an inconclusive call do not appear. Where a call stands in place of a potency, no number is given. Values without a mark were called inactive. The source made the active and inactive calls. Calls follow the shape of the dose curve; as a rule, active = well fitted activation curve with a large enough effect; inconclusive = small, poorly fitted or top-dose-only effect; inactive = no such curve, though single readings can be large or run the other way.
Potency is read from the fitted curve at half-maximal effect.

The nature of this experiment: qHTS assay for re-activators of p53 using a Luc reporter: Hit Validation. Also: nearly all actives have a fitted effect of over 75% in size. Conditions: p53-responsive luciferase reporter cells, luminescence, H1299 line expressing heat-sensitive Ala138Val p53; series mostly up to 46.1 µM. Summed up: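 H1299 (p53-null) cells stably carrying p53-A138V and a BP100-luciferase reporter, 1000 cells/well, treated 24 h at 37 deg C. Compounds at several concentrations, 1:5 dilution; nocodazole control; luminescence read after 10 min with detection reagent.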
On the technique in general: Quantitative high-throughput screening tests each substance at several concentrations.
`Cc1ccc(/C=N/NC(=O)c2cccs2)s1`: the Potency is 5.8 µM (active).

Consider `COc1ccccc1C(=O)CC(=O)c1ccccc1`, for which the Potency entry was “inactive”. With `O=C(COc1ccc(F)cc1Cl)NC1CCCCCC1`, the Potency is 7.31 µM (active).

With `O=C(CNS(=O)(=O)c1cccc(Cl)c1)Nc1ccc(-c2nc3ccccc3s2)cc1`, the Potency was 16.4 µM (active). Turning to `CN(C)c1ccc(CNC2CC(C)(C)NC(C)(C)C2)cc1`, the Potency entry was “inactive”. The same measure, in the same setting: the figure for `Cc1cc(/C=C2/C(=O)NN(c3ccccc3)C2=O)c(C)n1-c1cccc(O)c1` is 10.3 µM (active); for `N#CC1(c2ccc(NC(=O)c3ccccc3F)cc2)CCCC1` it is 1.64 µM (active).

Regarding `C/C(=C\COc1ccc2ccc(=O)oc2c1)CC[C@@H](O)C(C)(C)O`, the Potency entry is “inactive”.

Take `COc1cccc(NC(=O)CSC2=C(C#N)C(c3ccco3)C3=C(CCCC3=O)N2)c1` (stereo not drawn): the Potency entry was “inactive”. On to `CN(C(=O)NC(=O)C1=C(N2CCOCC2)/C(=C/c2ccccc2)CC1)S(C)(=O)=O`, for which the Potency entry was “inactive”.

Take `O=C(COC(=O)c1cc2ccccc2oc1=O)Nc1cccc(S(=O)(=O)N2CCCCCC2)c1`: the Potency result was “inactive”. As to `Cc1occc1C(=O)NN=C1C2CC3CC(C2)CC1C3`, the Potency result was “inactive”. For `Cc1ccc(C(=O)Nc2cnc3sc(C)nn3c2=O)cc1`, the Potency was 6.51 µM (active). As to `Cc1csc(NC(=O)CSc2nnc(-c3cccs3)n2C)n1`, the Potency result is “inactive”. Turning to `CC1(C)CC(=O)CC(=O)/C1=N\Nc1c(Cl)cc(Cl)cc1Cl`, the Potency result is “inactive”. `O=c1oc(-c2ccc(O)c(O)c2)cc2cc(O)cc(O)c12`: the Potency was 11.6 µM (active). Take `COC(=O)CSc1nc2cc3c(cc2cc1C#N)OCO3`: the Potency result was “inactive”. Still for that read-out and setting: the entry for `Nc1nc2ccc(N3CCOCC3)cc2s1` is “inactive”; for `CC(=O)N/C(=C/c1ccc2c(c1)OCO2)C(=O)Nc1ccccc1` it is “inactive”. Same read-out and setting: the entry for `CC12CCC(C(=O)N(CSC(=S)N/N=C\c3ccccc3O)C1=O)C2(C)C` (stereo not drawn) is “inactive”. As to `COCCn1c(C)cc(C(=O)CSc2nc3ccccc3s2)c1C`, the activation is 130% [at 9.22 µM]. For the compound `CCc1ccc2[nH]c(=O)c(CN(CCN3CCCC3)C(=O)NC3CCCCC3)cc2c1`, the Potency result is “inactive”.

Take `CCCCC(=O)NC(c1ccc(Cl)cc1Cl)c1ccc2cccnc2c1O` (stereo not drawn): the Potency is 20.6 µM (active). Regarding `CC1C(=O)CCN(C(C)(C)C)C1C` (stereo not drawn), the Potency result is “inactive”. Take `Cc1ccc2nc(N3C(=O)C(O)=C(C(=O)c4ccc(C)o4)C3c3ccco3)sc2c1` (stereo not drawn): the Potency result was “inactive”. Take `COC(=O)c1ccc(CSc2nnc(-c3c[nH]c4ccccc34)n2-c2ccccc2)cc1`: the Potency result is “inactive”. The same measure, in the same setting: as for `O=C(CNc1ccccc1)N/N=C/c1c[nH]c2ccccc12`, the entry is “inactive”. On the same count and under the same terms, as for `COc1ccc(C(C#N)N2N=C(c3ccccc3)CC2c2ccccc2)cc1OC` (stereo not drawn), the entry is “inactive”. Turning to `Cc1cccc(NC(=O)/C=C/c2ccc(Cl)cc2)n1`, the Potency is 2.31 µM (active). For the compound `COc1ccnc(CSC(N)=Nc2ccccc2OC)c1`, the Potency entry is “inactive”.

Consider `CCn1c(=O)c2ccccc2n(Cc2ccccc2C)c1=O`, for which the Potency result is “inactive”. For the compound `COc1ccc(C(=O)C(CN2CCCC2)c2ccccc2)cc1` (stereo not drawn), the Potency result is “inactive”. `COc1cccc(-c2nc3cc(C)ccc3o2)c1`: the Potency was 0.411 µM (active). As to `CCN(Cc1ccccc1)C(=O)CN1C(=S)NC(C)(C)CC1C` (stereo not drawn), the activation is -15.4% [at 9.22 µM].

As for `NNc1nc(NCc2ccccc2)nc(N2CCOCC2)n1`, the Potency result was “inactive”.

As to `CCOc1ccc(NC(=O)C(c2ccccn2)N(C(=O)CCl)c2ccc(OC)cc2)cc1` (stereo not drawn), the Potency result is “inactive”. For the compound `COc1ccccc1Oc1c(C)oc2c(CN(C)C)c(O)ccc2c1=O`, the Potency result was “inactive”. As to `O=C(N/N=C\c1cc(Cl)ccc1O)c1ccc(S(=O)(=O)N2CCCCC2)cc1`, the Potency result is “inactive”.

The values are drawn from PubChem BioAssay AID624305 (National Center for Advancing Translational Sciences (NCATS), 2012).
